Reference: PubChem BioAssay (EPA / NIEHS)
Records with an inconclusive call do not appear. Where a structure was tested more than once in an assay, its records may differ in their call. Calls of active or inactive are those of the source. How the source made its calls, unless noted: active means hit-call score of the fitted dose curve at least 0.9, where 1 is the maximum; inactive means score below 0.9.

Legend:
[1] = target: Glucocorticoid receptor (Homo sapiens) (UniProt P04150); test: ATG_GR_TRANS: Attagene TRANS-FACTORIAL HepG2 Assay for human Glucocorticoid Receptor (GR) (AID 2282978; active means hit-call score of the fitted dose curve at least 0.9, where 1 is the maximum;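 further: activators score as hits since higher reporter transcript over DMSO is fitted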); conditions: HepG2 Attagene TRANS GR reporter, mRNA transcription
Sequence of Glucocorticoid receptor (Homo sapiens) (P04150 whole entry, looked up, the tested form may be a part): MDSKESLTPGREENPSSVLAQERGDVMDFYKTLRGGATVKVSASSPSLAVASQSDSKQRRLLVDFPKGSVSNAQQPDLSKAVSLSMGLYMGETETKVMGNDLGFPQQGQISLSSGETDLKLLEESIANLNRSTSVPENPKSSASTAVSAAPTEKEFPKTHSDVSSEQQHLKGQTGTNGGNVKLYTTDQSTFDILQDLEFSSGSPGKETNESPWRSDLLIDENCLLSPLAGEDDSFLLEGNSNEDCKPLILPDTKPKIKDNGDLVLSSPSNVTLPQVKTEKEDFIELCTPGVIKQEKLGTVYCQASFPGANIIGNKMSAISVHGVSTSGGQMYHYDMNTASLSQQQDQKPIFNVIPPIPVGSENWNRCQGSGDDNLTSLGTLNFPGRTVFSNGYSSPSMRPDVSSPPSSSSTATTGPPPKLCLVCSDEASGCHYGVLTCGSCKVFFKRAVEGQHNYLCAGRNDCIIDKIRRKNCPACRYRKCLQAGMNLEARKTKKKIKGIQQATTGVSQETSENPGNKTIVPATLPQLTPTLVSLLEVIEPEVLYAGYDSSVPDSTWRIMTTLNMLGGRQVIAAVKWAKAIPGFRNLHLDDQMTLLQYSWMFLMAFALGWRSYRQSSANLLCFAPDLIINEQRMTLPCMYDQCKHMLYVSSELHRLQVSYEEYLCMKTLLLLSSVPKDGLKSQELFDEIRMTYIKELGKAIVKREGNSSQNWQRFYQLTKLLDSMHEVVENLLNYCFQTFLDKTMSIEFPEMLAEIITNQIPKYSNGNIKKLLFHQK
Outline: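 HepG2 transient transfection, multiple reporter units, GAL4-UAS under NR-GAL4 chimera control. 24 h treatment. Reporter mRNA by RT-PCR/CE fluorescence, DMSO as negative control.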

[2] = target: Bile acid receptor (Homo sapiens) (UniProt Q96RI1); test: ATG_FXR_TRANS: Attagene TRANS-FACTORIAL HepG2 Assay for Farnesoid X Receptor (FXR) (AID 2282979; active means hit-call score of the fitted dose curve at least 0.9, where 1 is the maximum;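 further: hits raise reporter mRNA above DMSO so AC50 marks FXR activation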); conditions: HepG2 Attagene TRANS FXR-GAL4 reporter transcription
Sequence of Bile acid receptor (Homo sapiens) (Q96RI1 whole entry, looked up, the tested form may be a part): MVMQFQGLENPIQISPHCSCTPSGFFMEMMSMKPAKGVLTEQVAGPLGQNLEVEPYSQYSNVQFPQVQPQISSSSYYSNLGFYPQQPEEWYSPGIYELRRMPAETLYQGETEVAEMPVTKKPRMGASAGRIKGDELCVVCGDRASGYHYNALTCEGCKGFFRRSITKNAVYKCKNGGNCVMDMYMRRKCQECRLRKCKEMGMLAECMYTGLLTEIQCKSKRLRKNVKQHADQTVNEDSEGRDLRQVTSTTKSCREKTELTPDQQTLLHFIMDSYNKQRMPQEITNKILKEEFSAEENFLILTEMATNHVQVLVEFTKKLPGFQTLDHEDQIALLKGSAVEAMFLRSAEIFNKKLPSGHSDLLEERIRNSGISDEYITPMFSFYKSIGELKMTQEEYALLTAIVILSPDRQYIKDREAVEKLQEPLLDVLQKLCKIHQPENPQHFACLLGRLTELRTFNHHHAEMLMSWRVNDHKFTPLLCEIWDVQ
Outline: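 HepG2 cells transiently transfected with reporter constructs in which a chimeric FXR-GAL4 protein drives a GAL4-UAS reporter; 24 h compound exposure. Reporter mRNA measured by RT-PCR, FAM labelling, HpaI digestion and capillary electrophoresis; gain-of-signal versus DMSO.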

[3] = ATG_M_06_TRANS: Attagene TRANS-FACTORIAL HepG2 Assay for M06 Transcription Factor (Internal Marker) (AID 2282983; active means hit-call score of the fitted dose curve at least 0.9, where 1 is the maximum); conditions: HepG2 Attagene TRANS M06 internal marker reporter
Outline: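 In this multiplexed HepG2 system, compounds are incubated 24 h with cells carrying GAL4-UAS reporter units. Reporter RNA is amplified and resolved by capillary electrophoresis, and induction is scored against DMSO.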

[4] = ATG_M_32_TRANS: Attagene TRANS-FACTORIAL HepG2 Assay for M32 Transcription Factor (Internal Marker) (AID 2282984; active means hit-call score of the fitted dose curve at least 0.9, where 1 is the maximum;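 further: transcript level of a background control reporter unit measured by RT-PCR and capillary electrophoresis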); conditions: HepG2 Attagene TRANS M32 internal marker reporter
Outline: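 Fluorescence-detected mRNA induction, HepG2 liver cells, 24 h after dosing. Multiple GAL4-UAS reporter units introduced by transient transfection; background-control endpoint analysed for gain of signal against DMSO.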

[5] = target: Transcriptional activator Myb (Homo sapiens) (UniProt P10242); test: ATG_Myb_CIS: Attagene CIS-FACTORIAL HepG2 Assay for human Myeloblastosis (Myb) Proto-Oncogene Transcription Factor (AID 2282986); conditions: HepG2 Attagene CIS-FACTORIAL Myb reporter transcription; actives raise or lower the signal
Sequence of Transcriptional activator Myb (Homo sapiens) (P10242 whole entry, looked up): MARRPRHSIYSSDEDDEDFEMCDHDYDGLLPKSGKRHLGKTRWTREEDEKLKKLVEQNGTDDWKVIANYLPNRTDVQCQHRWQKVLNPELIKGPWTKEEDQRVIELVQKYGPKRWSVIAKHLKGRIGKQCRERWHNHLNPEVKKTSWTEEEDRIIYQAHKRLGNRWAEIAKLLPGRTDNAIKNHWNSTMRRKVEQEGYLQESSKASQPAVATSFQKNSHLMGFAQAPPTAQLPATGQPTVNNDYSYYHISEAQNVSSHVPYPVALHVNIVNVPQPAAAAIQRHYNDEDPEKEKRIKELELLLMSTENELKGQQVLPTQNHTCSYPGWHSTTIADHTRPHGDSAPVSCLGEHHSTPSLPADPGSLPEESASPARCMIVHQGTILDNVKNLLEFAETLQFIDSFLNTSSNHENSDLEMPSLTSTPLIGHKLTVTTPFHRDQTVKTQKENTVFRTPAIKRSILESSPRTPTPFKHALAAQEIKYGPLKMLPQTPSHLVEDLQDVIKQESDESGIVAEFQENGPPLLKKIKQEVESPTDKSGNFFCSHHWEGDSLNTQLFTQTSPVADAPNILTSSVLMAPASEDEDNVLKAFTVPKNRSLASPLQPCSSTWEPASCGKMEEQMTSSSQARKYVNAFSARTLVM
Outline: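 Multiplexed cis-reporter system in HepG2: transient transfection, 24 h treatment, mRNA readout by RT-PCR and capillary electrophoresis. Both increases and decreases are scored versus DMSO negative control.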

[6] = target: Nuclear respiratory factor 1 (Homo sapiens) (UniProt Q16656); test: ATG_NRF1_CIS: Attagene CIS-FACTORIAL HepG2 Assay for human Nuclear Respiratory Factor 1 (NRF1) Orphan Gene (AID 2282987); conditions: HepG2 NRF1 cis-element reporter, Attagene multiplex; actives raise or lower the signal
Sequence of Nuclear respiratory factor 1 (Homo sapiens) (Q16656 whole entry, looked up): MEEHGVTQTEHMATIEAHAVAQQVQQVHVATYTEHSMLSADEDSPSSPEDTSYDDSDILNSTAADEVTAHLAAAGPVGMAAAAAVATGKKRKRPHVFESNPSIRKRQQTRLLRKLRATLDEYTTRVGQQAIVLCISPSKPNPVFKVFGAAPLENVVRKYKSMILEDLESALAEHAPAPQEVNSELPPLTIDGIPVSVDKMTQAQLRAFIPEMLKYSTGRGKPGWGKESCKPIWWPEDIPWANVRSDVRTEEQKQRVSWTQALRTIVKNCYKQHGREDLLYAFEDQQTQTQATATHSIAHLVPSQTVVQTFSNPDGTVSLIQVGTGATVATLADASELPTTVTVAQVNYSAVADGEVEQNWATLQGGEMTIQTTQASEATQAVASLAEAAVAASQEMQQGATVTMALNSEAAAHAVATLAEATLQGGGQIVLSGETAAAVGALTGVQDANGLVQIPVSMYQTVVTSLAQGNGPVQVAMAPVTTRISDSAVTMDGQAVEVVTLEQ
Outline: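 Endogenous factor activity was captured via cis-element-driven reporter transcripts in HepG2 cells. Following 24 h chemical treatment, transcripts were quantified by RT-PCR and capillary electrophoresis.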

[7] = ATG_NFI_CIS: Attagene CIS-FACTORIAL HepG2 Assay for human Nuclear Factor I (NFI) (AID 2282989); conditions: HepG2 cis-regulatory reporter, NFI response element transcription; actives raise or lower the signal
Outline: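 Transfected HepG2 liver cells, exposed 24 h, supplied total RNA for oligo(dT) reverse transcription and reporter-specific PCR. Labelled, HpaI-cut fragments were sized by capillary electrophoresis; DMSO set the baseline for bidirectional fitting.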

[8] = target: Myc proto-oncogene protein (Homo sapiens) (UniProt P01106); test: ATG_Myc_CIS: Attagene CIS-FACTORIAL HepG2 Assay for human Myelocytomatosis (Myc) Proto-Oncogene Transcription Factor (AID 2282990); conditions: HepG2, Attagene cis-reporter transcription factor activity; actives raise or lower the signal
Sequence of Myc proto-oncogene protein (Homo sapiens) (P01106 whole entry, looked up): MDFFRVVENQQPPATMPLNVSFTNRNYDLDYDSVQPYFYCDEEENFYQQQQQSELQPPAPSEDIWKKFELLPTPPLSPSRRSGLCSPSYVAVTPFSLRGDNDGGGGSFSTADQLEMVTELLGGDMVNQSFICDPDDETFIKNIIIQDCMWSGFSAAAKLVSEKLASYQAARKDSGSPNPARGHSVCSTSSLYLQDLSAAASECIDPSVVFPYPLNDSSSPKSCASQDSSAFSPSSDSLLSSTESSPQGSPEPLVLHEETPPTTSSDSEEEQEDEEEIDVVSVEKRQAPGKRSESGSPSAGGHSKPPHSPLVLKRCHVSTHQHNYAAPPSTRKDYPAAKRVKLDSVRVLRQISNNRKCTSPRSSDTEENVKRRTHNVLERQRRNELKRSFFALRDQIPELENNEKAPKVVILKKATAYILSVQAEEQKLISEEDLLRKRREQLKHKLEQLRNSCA
Outline: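 Multiplexed cis-reporter transcription in HepG2 cells after 24 h chemical treatment. Reporter mRNA measured by RT-PCR and capillary electrophoresis fluorescence; activity fitted bidirectionally against DMSO control.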

[9] = ATG_NF_kB_CIS: Attagene CIS-FACTORIAL HepG2 Assay for human Nuclear Factor Kappa B (NF-kB) (AID 2282991); conditions: HepG2 Attagene cis-factorial NF-kB reporter mRNA; actives raise or lower the signal
Outline: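 After 24 h compound incubation, transfected HepG2 cells yield total RNA; reporter cDNA is PCR-amplified, end-labelled with 6-FAM, HpaI-digested and analysed on a genetic analyser. Endogenous factor activity, DMSO-referenced bidirectional fit.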

[10] = ATG_NRF2_ARE_CIS: Attagene CIS-FACTORIAL HepG2 Assay for human Nuclear Factor Erythroid 2 Related Factor 2 (NFR2) response to Antioxidant Response Elements (ARE) (AID 2282992); conditions: HepG2 Attagene ARE/NRF2 reporter, transcription factor activity; actives raise or lower the signal
Outline: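 Endogenous transcription factor activity read out as reporter transcript levels (RT-PCR plus capillary electrophoresis, fluorescence) in transiently transfected HepG2 cells. Measured at 24 h after dosing; gain or loss of signal fitted versus DMSO.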

[11] = ATG_Oct_MLP_CIS: Attagene CIS-FACTORIAL HepG2 Assay for human Octamer-Binding Transcription Factor (Oct) (AID 2282993); conditions: HepG2 Attagene cis-factorial Oct reporter, mRNA; actives raise or lower the signal
Outline: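 Using HepG2 cells bearing transfected cis-reporter constructs, mRNA induction was read after 24 h by fluorescent RT-PCR and capillary electrophoresis, with DMSO defining baseline for gain- or loss-of-signal fits.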

[12] = target: Cellular tumor antigen p53 (Homo sapiens) (UniProt P04637); test: ATG_p53_CIS: Attagene CIS-FACTORIAL HepG2 Assay for human p53 Transcription Factor (AID 2282994); conditions: HepG2 p53 cis-element reporter, Attagene mRNA; actives raise or lower the signal
Sequence of Cellular tumor antigen p53 (Homo sapiens) (P04637 whole entry, looked up): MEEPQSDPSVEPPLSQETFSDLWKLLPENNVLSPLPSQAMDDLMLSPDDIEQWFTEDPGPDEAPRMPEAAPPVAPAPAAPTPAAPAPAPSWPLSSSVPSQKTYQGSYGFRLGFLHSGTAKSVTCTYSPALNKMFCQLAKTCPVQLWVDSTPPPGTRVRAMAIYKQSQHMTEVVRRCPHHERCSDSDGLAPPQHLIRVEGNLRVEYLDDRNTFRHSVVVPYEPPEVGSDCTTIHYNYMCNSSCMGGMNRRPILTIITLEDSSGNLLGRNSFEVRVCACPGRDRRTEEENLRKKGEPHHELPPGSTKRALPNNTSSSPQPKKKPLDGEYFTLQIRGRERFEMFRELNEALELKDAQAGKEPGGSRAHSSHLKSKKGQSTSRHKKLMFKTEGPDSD
Outline: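 Endogenous p53 activity read in transiently transfected HepG2 from a cis-element-driven reporter transcript after 24 h exposure. RNA reverse-transcribed, PCR-amplified, fluorescently labelled and sized by capillary electrophoresis; gain or loss fitted against DMSO baseline.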

[13] = target: Oxysterols receptor LXR-beta (Homo sapiens) (UniProt P55055); test: ATG_LXRb_TRANS: Attagene TRANS-FACTORIAL HepG2 Assay for human Liver X Receptor beta (LXRb) (AID 2282981; active means hit-call score of the fitted dose curve at least 0.9, where 1 is the maximum); conditions: HepG2 Attagene TRANS GAL4-LXRb reporter, mRNA
Sequence of Oxysterols receptor LXR-beta (Homo sapiens) (P55055 whole entry, looked up, the tested form may be a part): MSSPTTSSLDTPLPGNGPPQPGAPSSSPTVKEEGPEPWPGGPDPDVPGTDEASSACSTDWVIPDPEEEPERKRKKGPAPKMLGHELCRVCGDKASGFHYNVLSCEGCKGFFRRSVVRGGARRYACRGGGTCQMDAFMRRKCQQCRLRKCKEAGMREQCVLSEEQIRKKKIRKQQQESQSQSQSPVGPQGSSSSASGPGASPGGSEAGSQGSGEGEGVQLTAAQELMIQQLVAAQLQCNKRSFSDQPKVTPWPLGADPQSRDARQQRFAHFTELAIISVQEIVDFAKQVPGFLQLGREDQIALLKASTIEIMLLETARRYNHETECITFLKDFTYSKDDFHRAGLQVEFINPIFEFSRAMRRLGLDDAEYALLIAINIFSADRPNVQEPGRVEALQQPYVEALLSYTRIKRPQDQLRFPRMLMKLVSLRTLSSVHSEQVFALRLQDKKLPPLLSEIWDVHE
Outline: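 Liver-derived HepG2 cells transfected with Gal4-responsive reporters were dosed for 24 h. Activation was scored as rise in reporter mRNA, by RT-PCR and capillary electrophoresis, above DMSO baseline.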

[14] = BSK_3C_TissueFactor: BioMAP Diversity Plus: 3C Assay for Tissue Factor Biomarker Activity (AID 2282997); conditions: BioMAP 3C HUVEC, tissue factor biomarker readout; actives raise or lower the signal
Outline: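 Readout: Tissue Factor ELISA. Cells: human primary umbilical vein endothelium. Time: 24 h after dosing. Analysis: bidirectional fit, DMSO baseline.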

[15] = BSK_3C_uPAR: BioMAP Diversity Plus: 3C Assay for Urokinase-type plasminogen activator receptor (uPAR) Biomarker Activity (AID 2282998); conditions: BioMAP 3C HUVEC, uPAR biomarker ELISA; actives raise or lower the signal
Outline: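 In this endothelial cell-based assay, human umbilical vein primary cells were treated with chemicals and harvested at 24 h. uPAR was quantified using ELISA, with gains or losses fitted relative to DMSO controls.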

[16] = target: Oxysterols receptor LXR-alpha (Homo sapiens) (UniProt Q13133); test: ATG_LXRa_TRANS: Attagene TRANS-FACTORIAL HepG2 Assay for human Liver X Receptor alpha (LXRa) (AID 2282980; active means hit-call score of the fitted dose curve at least 0.9, where 1 is the maximum); conditions: HepG2 Attagene TRANS reporter, LXRa transactivation
Sequence of Oxysterols receptor LXR-alpha (Homo sapiens) (Q13133 whole entry, looked up, the tested form may be a part): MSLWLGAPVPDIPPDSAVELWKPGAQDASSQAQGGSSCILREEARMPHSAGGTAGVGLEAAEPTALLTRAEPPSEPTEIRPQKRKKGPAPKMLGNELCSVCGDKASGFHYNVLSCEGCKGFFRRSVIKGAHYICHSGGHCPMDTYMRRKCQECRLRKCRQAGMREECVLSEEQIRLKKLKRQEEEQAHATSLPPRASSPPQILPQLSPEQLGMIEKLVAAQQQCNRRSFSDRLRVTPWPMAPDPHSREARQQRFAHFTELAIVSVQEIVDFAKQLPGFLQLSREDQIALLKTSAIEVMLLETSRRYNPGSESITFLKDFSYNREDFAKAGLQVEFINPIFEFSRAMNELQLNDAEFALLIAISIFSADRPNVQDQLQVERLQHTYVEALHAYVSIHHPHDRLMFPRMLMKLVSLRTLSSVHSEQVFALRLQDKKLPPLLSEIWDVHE
Outline: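 HepG2 cells were transiently transfected with multiplexed reporter units driven by chimeric LXRa–GAL4 fusion proteins, then dosed for 24 h. Reporter mRNA was quantified by RT-PCR, fluorescent labelling and capillary electrophoresis; gain of signal fitted against DMSO baseline.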

[17] = target: Nuclear receptor subfamily 4 group A member 2 (Homo sapiens) (UniProt P43354); test: ATG_NURR1_TRANS: Attagene TRANS-FACTORIAL HepG2 Assay for human Nuclear Receptor Related Protein 1 (NURR1) (AID 2282985; active means hit-call score of the fitted dose curve at least 0.9, where 1 is the maximum); conditions: HepG2 Attagene TRANS reporter, mRNA readout
Sequence of Nuclear receptor subfamily 4 group A member 2 (Homo sapiens) (P43354 whole entry, looked up, the tested form may be a part): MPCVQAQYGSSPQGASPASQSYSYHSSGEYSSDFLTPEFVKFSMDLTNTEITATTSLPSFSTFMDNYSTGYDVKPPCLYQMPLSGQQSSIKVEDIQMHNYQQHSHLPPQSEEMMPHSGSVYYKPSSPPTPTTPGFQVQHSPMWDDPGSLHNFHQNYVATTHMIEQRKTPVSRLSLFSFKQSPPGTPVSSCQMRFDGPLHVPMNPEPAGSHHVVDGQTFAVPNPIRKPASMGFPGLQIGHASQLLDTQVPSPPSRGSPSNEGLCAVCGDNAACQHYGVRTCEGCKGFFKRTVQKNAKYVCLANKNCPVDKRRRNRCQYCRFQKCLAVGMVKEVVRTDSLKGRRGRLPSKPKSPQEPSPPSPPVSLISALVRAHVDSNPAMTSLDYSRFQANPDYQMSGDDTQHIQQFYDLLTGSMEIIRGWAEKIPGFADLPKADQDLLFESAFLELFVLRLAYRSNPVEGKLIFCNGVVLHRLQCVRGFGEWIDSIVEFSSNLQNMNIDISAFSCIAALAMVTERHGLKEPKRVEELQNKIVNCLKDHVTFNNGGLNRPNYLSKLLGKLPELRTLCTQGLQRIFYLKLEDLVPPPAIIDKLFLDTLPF
Outline: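 Chimeric NR-Gal4 proteins were expressed in human HepG2 cells bearing GAL4-UAS reporter units, and induced reporter mRNA was quantified 24 h post-dosing by RT-PCR and capillary electrophoresis.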

[18] = target: Hepatocyte nuclear factor 4-alpha (Homo sapiens) (UniProt P41235); test: ATG_HNF4a_TRANS: Attagene TRANS-FACTORIAL HepG2 Assay for human Hepatocyte Nuclear Factor 4 alpha (HNF4a) (AID 2282982; active means hit-call score of the fitted dose curve at least 0.9, where 1 is the maximum); conditions: HepG2 HNF4a transactivation reporter, mRNA readout
Outline: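 Using HepG2 liver cells transfected with GAL4-UAS reporter units, chemical-induced mRNA increases were assessed after 24 hours. Fluorescent RT-PCR fragments were separated by capillary electrophoresis and compared with DMSO negative controls.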

Measured: AC50

Nc1ccc(Cl)cc1C(=O)c1ccccc1
active: [3] 160 µM
not listed: [13] | [14] | [15] | [16] | [17] | [18]
inactive: all other assays above

CC(=O)OC(c1ccccc1)C(Cl)(Cl)Cl (configuration not stated)
not listed: [3] | [7] | [9] | [16] | [17] | [18]
inactive: all other assays above

CC(=O)c1cc(C(C)(C)C)cc2c1CCC2(C)C
active: [17] 27.3 µM | [8] 146 µM | [9] 156 µM | [10] 61.7 µM | [11] 68.3 µM
inactive: [1] | [16] | [13] | [4] | [5] | [6] | [12]

O=P(O)(O)CN(CP(=O)(O)O)CP(=O)(O)O
not listed: [2] | [3] | [7] | [10] | [14] | [15] | [16]
inactive: all other assays above

Fc1ccc(C2(Cn3cncn3)OC2c2ccccc2Cl)cc1 (configuration not stated)
inactive: [1] | [2] | [16] | [17] | [5] | [6] | [7] | [8] | [9] | [11]

CN(C)N=O
not listed: [4] | [10] | [16]
inactive: all other assays above

CCCCCCCCc1ccc(O)cc1
active: [10] 11.2 µM | [14] 32.2 µM | [15] 37.2 µM
inactive: [1] | [13] | [3] | [4] | [17] | [5] | [6] | [7] | [8] | [9] | [10] | [11] | [12]

Cc1cc(=O)[nH]o1
not listed: [2] | [12] | [14] | [15] | [16] | [17]
inactive: all other assays above

O=C1CCCN1
inactive: [1] | [2] | [16] | [3] | [5] | [7] | [8] | [9] | [11]

Oc1ccc(-c2ccccc2)cc1
active: [8] 176 µM | [11] 73.8 µM | [12] 27.9 µM | [14] 20 µM
not listed: [10] | [13] | [16] | [17] | [18]
inactive: all other assays above
